From PubChem BioAssay AID1159580 (chemical genetic matrix, 2015)
“And” between values parts separate entries of the source, which are not always exact repeats. Equal entries are not always repeated. Among all 5,500 compounds or so, about 2,000 (36%) were called active. Roughly 18% stayed inconclusive and do not appear here. Rule as the data show it: active = normalized growth mostly below about 0.91 (no sharp cut-off); inconclusive = no clear call, values can overlap the other calls; inactive = mostly above about 0.92. This is one part of the list.

Assay: chemical genetic growth profiling, strain panel (AID 1159580);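 also: tested at 20 µM; growth read once vehicle control cultures reached saturation at 30 °C; 1 = growth at the plate median or of vehicle wells; lower values mean less growth of the strain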
Conditions: S. cerevisiae deletion strains, growth OD

Measured: normalized growth

NC(=O)CC[C@@H](N)C(=O)O
inactive: locus YAL021C, strain ccr4, active compounds read low 1.02 | locus YAL026C, strain drs2, active compounds read low 1.05 | locus YAL030W, strain snc1, active compounds read low 1.04 | locus YBL061C, strain skt5, active compounds read low 1.03 | locus YBR009C, strain hhf1, active compounds read low 1.03 | locus YBR021W, strain FUR4, active compounds read low 1.04 | locus YBR023C, strain chs3, active compounds read low 1.03 | locus YBR171W, strain sec66, active compounds read low 1.05 | locus YBR229C, strain ROT2, active compounds read low 1.01 | locus YBR231C, strain swc5, active compounds read low 1.02 | locus YBR279W, strain paf1, active compounds read low 1.02 | locus YCL011C, strain gbp2, active compounds read low 1.02 | locus YCL016C, strain dcc1, active compounds read low 1.02 | locus YCL029C, strain bik1, active compounds read low 1.01 | locus YCL061C, strain MRC1, active compounds read low 1.02 | locus YCL069W, strain vba3, active compounds read low 1.02 | locus YCR088W, strain abp1, active compounds read low 1.03 | locus YDL005C, strain med2, active compounds read low 1.04 | locus YDL035C, strain GPR1, active compounds read low 1.06 | locus YDL040C, strain nat1, active compounds read low 1.02 | locus YDL074C, strain BRE1, active compounds read low 1.09 | locus YDL101C, strain DUN1, active compounds read low 1.02 | locus YDL185W, strain tfp1, active compounds read low 1.01 | locus YDL192W, strain arf1, active compounds read low 1.03 | locus YDR001C, strain nth1, active compounds read low 1.02 | locus YDR069C, strain doa4, active compounds read low 1.03 | locus YDR101C, strain arx1, active compounds read low 1.01 | locus YDR137W, strain rgp1, active compounds read low 1.06 | locus YDR159W, strain sac3, active compounds read low 1.08 | locus YDR162C, strain NBP2, active compounds read low 1.05 | locus YDR195W, strain ref2 1.01 | locus YDR297W, strain sur2, active compounds read low 1.02 | locus YDR318W, strain mcm21, active compounds read low 0.996 | locus YDR334W, strain swr1, active compounds read low 1.03 | locus YDR335W, strain msn5, active compounds read low 1.04 | locus YDR388W, active compounds read low 0.993 | locus YDR392W, strain spt3, active compounds read low 0.937 | locus YDR502C, strain sam2, active compounds read low 1.02 | locus YEL003W, strain gim4, active compounds read low 1.02 | locus YEL037C, strain rad23, active compounds read low 1.03 | locus YEL061C, strain CIN8 (second series), active compounds read low 1.02 | locus YEL061C, strain CIN8, active compounds read low 1.02 | locus YER015W, strain faa2, active compounds read low 1.03 | locus YER016W, strain bim1, active compounds read low 1.02 | locus YER110C, active compounds read low 0.996 | locus YER111C, strain swi4, active compounds read low 1.02 | locus YER155C, strain BEM2 (second series), active compounds read low 0.971 | locus YER155C, strain BEM2, active compounds read low 1.01 | locus YER167W, strain BCK2, active compounds read low 1.02 | locus YFR010W, strain ubp6, active compounds read low 1.05 | locus YGL078C, strain dbp3, active compounds read low 1.03 | locus YGL086W, strain mad1, active compounds read low 1.02 | locus YGL167C, strain pmr1, active compounds read low 1.04 | locus YGL173C, strain kem1, active compounds read low 1.04 | locus YGL227W, strain vid30, active compounds read low 1.02 | locus YGL240W, strain doc1, active compounds read low 1.02 | locus YGL248W, strain PDE1, active compounds read low 1.02 | locus YGL253W, strain hxk2, active compounds read low 1.06 | locus YGR078C, strain PAC10, active compounds read low 1.04 | locus YGR135W, strain pre9, active compounds read low 1.02 | locus YGR252W, strain gcn5, active compounds read low 1.14 | locus YHR013C, strain ard1, active compounds read low 1.07 | locus YHR027C, strain rpn1, active compounds read low 1.04 | locus YHR030C, strain SLT2, active compounds read low 1.02 and 1.05 | locus YHR079C, strain IRE1 (second series), active compounds read low 0.987 | locus YHR079C, strain IRE1, active compounds read low 1.03 | locus YHR094C, strain hxt1, active compounds read low 0.984 | locus YHR129C, strain ARP1, active compounds read low 1.03 | locus YHR142W, strain chs7, active compounds read low 1.05 | locus YHR200W, strain rpn10, active compounds read low 1 | locus YIL066C, strain RNR3, active compounds read low 1.05 | locus YIL073C, strain SPO22, active compounds read low 1.13 | locus YIL125W, strain kgd1, active compounds read low 1.02 | locus YIR030C, strain dcg1, active compounds read low 0.998 | locus YJL092W, strain hpr5, active compounds read low 1.03 | locus YJL095W, strain BCK1 (second series), active compounds read low 1.02 | locus YJL095W, strain BCK1, active compounds read low 1.05 and 1.04 | locus YJL115W, strain asf1, active compounds read low 1.02 | locus YJL129C, strain trk1, active compounds read low 1.07 | locus YJL134W, strain LCB3, active compounds read low 1.01 | locus YJL154C, strain vps35, active compounds read low 1.02 | locus YJL164C, strain tpk1, active compounds read low 1.03 | locus YJL166W, strain qcr8, active compounds read low 1.04 | locus YJL168C, strain set2, active compounds read low 0.989 | locus YJL187C, strain SWE1 (second series), active compounds read low 1.03 | locus YJL187C, strain SWE1, active compounds read low 1.06 | locus YJR043C, strain POL32, active compounds read low 1.04 | locus YJR066W, strain TOR1, active compounds read low 1 | locus YKL009W, strain mrt4, active compounds read low 1.08 | locus YKL068W, active compounds read low 1.02 | locus YKL085W, strain MDH1 (second series), active compounds read low 1.01 | locus YKL085W, strain MDH1, active compounds read low 1.01 | locus YKL160W, strain elf1, active compounds read low 1.02 | locus YKR001C, strain vps1, active compounds read low 1.05 | locus YKR026C, strain gcn3, active compounds read low 1.03 | locus YKR091W, strain srl3, active compounds read low 1.03 | locus YLL001W, strain dnm1, active compounds read low 1 | locus YLL026W, active compounds read low 1.03 | locus YLL041C, strain sdh2, active compounds read low 1.02 | locus YLR027C, strain aat2, active compounds read low 1.02 | locus YLR039C, strain RIC1, active compounds read low 1.11 | locus YLR058C, strain SHM2, active compounds read low 1.02 | locus YLR102C, strain apc9, active compounds read low 0.98 | locus YLR113W, strain HOG1, active compounds read low 1.02 | locus YLR221C, strain rsa3, active compounds read low 1.04 | locus YLR258W, strain gsy2, active compounds read low 1.02 | locus YLR262C, strain YPT6 (second series), active compounds read low 1.05 | locus YLR262C, strain YPT6, active compounds read low 1.1 | locus YLR268W, strain sec22, active compounds read low 1.05 | locus YLR320W, strain mms22, active compounds read low 1.04 | locus YLR330W, strain CHS5, active compounds read low 1.03 | locus YLR342W, strain FKS1 (second series), active compounds read low 1.07 | locus YLR342W, strain FKS1, active compounds read low 1.03 | locus YLR357W, strain rsc2, active compounds read low 1.05 | locus YLR370C, strain arc18, active compounds read low 1.03 | locus YLR371W, strain rom2, active compounds read low 0.993 | locus YLR384C, strain iki3, active compounds read low 1.02 | locus YLR418C, strain cdc73, active compounds read low 1.07 | locus YML016C, strain PPZ1, active compounds read low 1.01 | locus YML032C, strain rad52, active compounds read low 1.02 | locus YML120C, strain ndi1, active compounds read low 1.03 | locus YML124C, strain tub3, active compounds read low 1.01 | locus YMR058W, strain fet3, active compounds read low 1.04 | locus YMR078C, strain ctf18, active compounds read low 0.988 | locus YMR125W, strain sto1, active compounds read low 1.03 | locus YMR129W, active compounds read low 1.02 | locus YMR205C, strain PFK2, active compounds read low 1.04 | locus YMR223W, strain ubp8, active compounds read low 1.02 | locus YMR231W, strain pep5, active compounds read low 1.03 | locus YMR263W, strain SAP30, active compounds read low 1.02 | locus YMR307W, strain GAS1, active compounds read low 1.13 | locus YNL067W, strain RPL9B, active compounds read low 1.03 | locus YNL071W, strain lat1, active compounds read low 1.03 | locus YNL153C, strain GIM3, active compounds read low 1.02 | locus YNL183C, strain NPR1, active compounds read low 1.01 | locus YNL209W, strain ssb2, active compounds read low 1.02 | locus YNL233W, strain BNI4, active compounds read low 1.03 | locus YNL248C, strain rpa49, active compounds read low 1.05 | locus YNL250W, strain rad50, active compounds read low 1.03 | locus YNL271C, strain bni1, active compounds read low 1.02 | locus YNL298W, strain CLA4, active compounds read low 1.02 | locus YNL307C, strain MCK1, active compounds read low 0.995 | locus YNL322C, strain KRE1 (second series), active compounds read low 1.02 | locus YNL322C, strain KRE1, active compounds read low 1.02 | locus YNR049C, strain mso1, active compounds read low 1.04 | locus YNR052C, strain pop2, active compounds read low 1.03 | locus YOL012C, strain htz1 1.02 | locus YOL147C, strain pex11, active compounds read low 1 | locus YOR001W, strain rrp6, active compounds read low 1.04 | locus YOR061W, strain CKA2, active compounds read low 1.02 | locus YOR069W, strain VPS5, active compounds read low 1.01 | locus YOR070C, strain gyp1, active compounds read low 1.01 | locus YOR080W, strain dia2, active compounds read low 1.03 | locus YOR083W, strain WHI5, active compounds read low 1.01 | locus YOR106W, strain vam3, active compounds read low 1.06 | locus YOR136W, strain idh2, active compounds read low 1.02 | locus YOR144C, strain elg1, active compounds read low 1 | locus YOR184W, strain ser1, active compounds read low 1.05 | locus YOR231W, strain MKK1, active compounds read low 1.03 | locus YOR265W, strain rbl2, active compounds read low 1.02 | locus YOR270C, strain vph1, active compounds read low 1.1 | locus YOR290C, strain snf2, active compounds read low 1.03 | locus YOR316C, strain cot1, active compounds read low 0.987 | locus YPL051W, strain arl3, active compounds read low 1 | locus YPL078C, strain atp4, active compounds read low 1.01 | locus YPL106C, strain sse1, active compounds read low 1.01 | locus YPL240C, strain hsp82, active compounds read low 1.02 | locus YPL241C, strain CIN2, active compounds read low 1.01 | locus YPL256C, strain CLN2, active compounds read low 1.05 | locus YPR119W, strain clb2, active compounds read low 0.991 | locus YPR141C, strain kar3, active compounds read low 1.01 | locus YPR163C, strain tif3, active compounds read low 0.99 | locus YPR167C, strain met16, active compounds read low 1 | strain wtn01, active compounds read low 1.06
